LmPK inhibitor: LmPK (Leishmania mexicana) enzyme inhibition. Potency, µM (highest dose often 57.5 µM), for inactives: top-dose activity change, negative = inhibition, hits mostly inhibitors. purified LmPK, Kinase-Glo ATP luminescence, 1 h. actives 0.37% (n = 290,000). Q27686; also: potency is read from the fitted curve at half-maximal effect; % is scaled to controls: 0 for no effect and ±100 for the full control effect
Target sequence (Q27686 whole entry, looked up): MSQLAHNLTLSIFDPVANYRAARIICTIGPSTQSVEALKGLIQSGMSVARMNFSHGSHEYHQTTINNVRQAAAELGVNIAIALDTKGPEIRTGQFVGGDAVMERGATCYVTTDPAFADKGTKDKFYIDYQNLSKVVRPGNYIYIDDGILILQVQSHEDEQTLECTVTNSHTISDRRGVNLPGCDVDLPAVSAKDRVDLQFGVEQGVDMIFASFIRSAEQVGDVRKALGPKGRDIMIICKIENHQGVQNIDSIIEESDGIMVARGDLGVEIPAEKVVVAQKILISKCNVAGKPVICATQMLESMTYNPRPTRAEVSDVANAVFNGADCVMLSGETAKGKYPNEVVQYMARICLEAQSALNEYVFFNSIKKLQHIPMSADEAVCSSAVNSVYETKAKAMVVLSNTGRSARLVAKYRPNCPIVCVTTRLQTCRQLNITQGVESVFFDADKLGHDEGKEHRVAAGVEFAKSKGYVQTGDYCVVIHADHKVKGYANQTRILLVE
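0.1 nM LmPK, 0.5 mM PEP, 0.1 mM ADP; 50 mM imidazole pH 7.2, 7 mM MgCl2, 50 mM KCl; 1 h RT. Kinase-Glo luminescence readout, normalized to no-enzyme (full inhibition) and uninhibited wells.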
Pf growth 48h: inhibits P. falciparum growth in the first generation, 48 h. Potency, µM (top dose mostly 28.7 µM), for inactives: at the top dose activity change, negative = inhibition, usual class: inhibitors. P. falciparum luciferase growth in erythrocytes, 48 h. actives 5.9% (n = 310,000). AID 504832; also: potency is read from the fitted curve at half-maximal effect; % is scaled to controls: 0 for no effect and ±100 for the full control effect
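Growth was read as firefly luciferase luminescence after a 48 h, 37 C, 5% CO2 exposure of compounds to reporter-bearing P. falciparum cultures (0.1% parasitemia, 2% hematocrit final) in Albumax-supplemented RPMI 1640.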
Pf growth 96h: inhibits malaria parasite growth, 96 h | Potency, µM (titrated, usually from 28.7 µM), for the others: top-dose activity change, negative = inhibition, most hits filed as inhibitors | AID 504834 | P. falciparum luciferase reporter growth, 96 h | actives 6.9% (n = 320,000); also: potency is read from the fitted curve at half-maximal effect; % is scaled to controls: 0 for no effect and ±100 for the full control effect
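Delayed-death screen, second-generation endpoint: infected erythrocytes, 2% hematocrit, 0.05% parasitemia final; 96 hours at 37 C, 5% CO2; luciferase detection reagent; luminescence decrease equals reduced growth.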
CHX counter: affects cycloheximide protein synthesis inhibition readout, counter-screen | AID 2314 | cell reporter, cycloheximide protein synthesis inhibition counterscreen | actives 12% (n = 300,000) | max response, %; in the data active = max response mostly above about 13%, no sharp cut-off; inactive = mostly below about 14%; also: read at 38.3 µM for the half of the compounds with a filed dose; 0% is about no effect
Shiga inhibitor: blocks Shiga toxin action in Vero cells; Vero cells, Shiga toxin protein synthesis inhibition reporter; inhibition, % at 38.7 µM; actives 9.2% (n = 290,000); in the data active = inhibition mostly above about 28%, no sharp cut-off; inactive = mostly below about 43%; also: 0% is about no effect
* = called active by the depositor; i = inactive; ? = inconclusive; nt = no result given; [ ] = dose if it differs, or a comment. Sampled rows, rich in hits. Any-hit rate of the full collection: about 22%. Unless noted, calls follow the shape of the dose curve; as a rule, active = well fitted inhibition curve with a large enough effect; inconclusive = small, poorly fitted or top-dose-only effect, or another doubt; inactive = no such curve, though single readings can be large or run the other way.

SMILES | LmPK inhibitor | Pf growth 48h | Pf growth 96h | CHX counter | Shiga inhibitor
COc1ccccc1NC(=O)C(=O)c1cn(CC(=O)N2CCCC2)c2ccccc12 | -9% | 39% | 23% | 22* | 37
O=C(CSc1nnc(NC(=O)C2CCC2)s1)Nc1ccccc1F | 2% | 3% | 7% | -4 | -9
Nc1c(-c2ccc(Cl)cc2)cnc2c(-c3ccc(F)cc3)cnn12 | 2% | 195% | 302% | 34* | 88*
CN1CC[C@H](CN2c3ccccc3Sc3ccccc32)C1 | nt | 3.8µM* | 4.8µM* | nt | nt
COc1ccc(OC)c(C(=O)CSc2nc3c(c(=O)n(C)c(=O)n3C)n2C(C)C)c1 | -5% | 5% | 15µM* | -3 | -3
Cc1nn2c3c(cnc2c1-c1ccccc1)C(=O)CC(c1ccco1)C3 (configuration not stated) | 4% | 1.5µM* | nt | 22 | 4
COc1cccc(C2=Nn3c(nnc3-c3ccc(OC)c(OC)c3)SC2)c1 | nt | nt | nt | 3 | 7
COc1ccc(CCNC(=O)C2CCN(S(=O)(=O)c3cccc4nonc34)CC2)cc1OC | 2% | -12% | 8.3µM* | 1 | -17
O=C(OCC(=O)N1CCc2ccccc21)c1c2c(nc3ccccc13)CCCC2 | 6% | 8.3µM* | ? | 34* | 62*
COc1ccc(C(=O)c2c[nH]c(C(=O)N=CN(C)C)c2)cc1 | 1% | 31% | 44% | 20* | 42*
COc1ccc(C(=O)COC(=O)CN2C(=O)C3C4C=CC(C5CC45)C3C2=O)cc1 (configuration not stated) | 1% | 8% | 5% | -1 | 18
COc1ccc(CCN2CN(S(=O)(=O)c3ccc(OC)cc3)c3nc4ccccc4nc32)cc1 | 7% | ? | ? | 27* | 39*
Cn1c(=NC(=O)c2cccc([N+](=O)[O-])c2)sc2ccccc21 | -9% | i | i | 27* | 119*
CC(C)CC(=O)NC(=S)Nc1cccc(NC(=O)c2ccccc2Cl)c1 | -4% | 33% | nt | 0 | 2
COc1cc(/C=C2/SC(=S)N(c3c(C)n(C)n(-c4ccccc4)c3=O)C2=O)ccc1O | -13% | -14% | 28% | -2 | -16
CC(C)Oc1ccc(C2c3c(oc4ccccc4c3=O)C(=O)N2CCCN2CCOCC2)cc1 (configuration not stated) | 2% | ? | ? | 17* | 54*
O=C(CC1C(=O)NCCN1Cc1c(F)cccc1Cl)NCCCN1CCCC1=O (configuration not stated) | 0% | -4% | ? | 3 | -4
Clc1ccccc1CSC1=NCCN1 | 0% | 15µM* | 23% | 12 | 9
COc1c(F)c(F)c(C(=O)Nc2c(C)cc(Br)cc2C)c(F)c1F | -1% | ? | -19% | -4 | -5
Cc1ccc(O)c(NC(=O)c2noc3c2CCCCC3)c1 | -9% | -81% | -4% | 42* | 185*
O=[N+]([O-])c1ccc2cn(-c3ccccc3)nc2c1 | -10% | 253% | 323% | 54* | 52*
Cc1ccc(-c2cc(C(=O)Nc3cccnc3)c3ccccc3n2)s1 | 0% | 2.6µM* | ? | 10 | -1
COCCCNCCCCOc1c(Cl)cc(C)cc1Br | -11% | -19% | 10% | -5 | -5
CC(C)CCSc1nc2c(c(=O)[nH]c(=O)n2C)n1CCCc1ccccc1 | 0% | 0% | 5.9µM* | 5 | 22
CN1CCN(c2ccccc2NC(=O)c2ccc(-c3cccc(Cl)c3)o2)CC1 | 1% | ? | -16% | -4 | -1
SMILES | LmPK inhibitor | Pf growth 48h | Pf growth 96h | CHX counter | Shiga inhibitor
Cc1c(NS(=O)(=O)c2cccs2)cccc1-c1nc2cccnc2s1 | 2% | 6% | 0% | 24* | 22
CCCN1CCC(=O)N([C@H](CSc2ccc(C)cc2)c2ccccc2)CC1 | 7% | ? | ? | 23* | 46*
O=C(/C=C/c1c[nH]c2ccccc12)c1c(O)n(CCc2ccccc2)c(=O)[nH]c1=O | 5% | -27% | 11% | 21* | 29
O=C(O)c1cccc(S(=O)(=O)Nc2ccc3c(c2)CCC3)c1 | 1% | 39% | 4.1µM* | 4 | -20
O=C(Nc1cccc(Cl)c1)c1ccc(=O)[nH]n1 | -5% | nt | 42% | 2 | 22
COc1ccc(N2CCN(C(=O)COC(=O)CNC(=O)c3cccc(OC(F)F)c3)CC2)cc1 | nt | 13% | -8% | nt | nt
CCOC(=O)Cn1cc(/C=N/N2C(=O)C3C4C=CC(C4)C3C2=O)c2ccccc21 (configuration not stated) | -1% | 20% | 21% | 9 | 29
CCO[C@@H]1OC(C(=O)N2CCN(Cc3ccccc3)CC2)=C[C@H](C)[C@H]1CCCO | -1% | ? | ? | -1 | 2
O=C1CSC(c2ccc([N+](=O)[O-])cc2)N1CCN1CCCCC1 (configuration not stated) | 3% | 32% | ? | -4 | 27
COc1cc(OC)cc(-c2cc(NC(C)=O)n[nH]2)c1 | -1% | 8% | 39% | 11 | 1
O=C1OCCC1(c1ccccc1)c1ccccc1 | nt | -19% | ? | nt | nt
